Compound activity deposited in PubChem BioAssay by Sanford-Burnham Center for Chemical Genomics.
CF NFkB block: blocks PAF-induced NF-kB reporter in cystic fibrosis cells; AID 588850; 360,000 tested, 0.86% active; KKLEB NF-kB-GFP reporter, GFP fluorescence overnight; inhibition, % at 5 µM;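 active = at least 50% inhibition at 5 µM, scaled per plate between neutral and stimulator controls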;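 note: PAF is a Pseudomonas aeruginosa culture filtrate used as stimulus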
HIF-2a inh: blocks HIF-2a reporter activity; 786-0 RCC cells HIF-2a reporter, luciferase luminescence, overnight; AID 624352; inhibition, % at 18.8 µM; 360,000 tested, 0.72% active;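 active = inhibition of the luminescence signal of 40% or more relative to plate controls, in a single-dose primary screen at 18.75 µM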
Peg3 promoter: reduces Peg3 promoter-driven luciferase expression in HeLa; HeLa PEG-Prom luciferase reporter, luminescence, overnight; inhibition, % at 20 µM; 360,000 tested, 1.7% active; AID 588405;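 active = inhibition of at least 50% at 20 µM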
TWEAK-Fn14 inh: TWEAK-Fn14 signaling inhibition; TWEAK-stimulated Fn14 reporter cells, luciferase luminescence, 8 h; inhibition, % at 10 µM; 360,000 tested, 2% active; AID 1159606; in the data active = inhibition above about 50%
TROY signal inh: blocks TROY-dependent signaling in reporter cells. inhibition, % at 10 µM. Q293 LMP1-TROYcd NF-kB luciferase reporter, 4 h. 360,000 tested, 0.98% active;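 active = compounds whose plate-normalised and pattern-corrected inhibition of the luciferase reporter signal at the single screening dose is 50% or more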
KKLEB cytotox: reduces viability of KKLEB cystic fibrosis airway cells. activity change (cytotoxicity), % at 5 µM. 360,000 tested, 0.36% active. KKLEB CF airway cells viability, ATPlite luminescence, overnight; stronger effect = lower value; cells stimulated with P. aeruginosa culture filtrate;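 active = corrected activity change at or below -50% at 5 µM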
Mdm2-MdmX confirm: confirmation of inhibitors of human Mdm2/MdmX interaction, set 2; AID 504601; shares compounds with HIF-2a inh; SaOS-2 split-luciferase Mdm2/MdmX complementation, luminescence; 740 tested, 99% active; inhibition, % at 8 µM;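 active = mean inhibition of the luminescence signal across two replicates at or above 26 percent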
Target sequence (O15151 whole entry, looked up): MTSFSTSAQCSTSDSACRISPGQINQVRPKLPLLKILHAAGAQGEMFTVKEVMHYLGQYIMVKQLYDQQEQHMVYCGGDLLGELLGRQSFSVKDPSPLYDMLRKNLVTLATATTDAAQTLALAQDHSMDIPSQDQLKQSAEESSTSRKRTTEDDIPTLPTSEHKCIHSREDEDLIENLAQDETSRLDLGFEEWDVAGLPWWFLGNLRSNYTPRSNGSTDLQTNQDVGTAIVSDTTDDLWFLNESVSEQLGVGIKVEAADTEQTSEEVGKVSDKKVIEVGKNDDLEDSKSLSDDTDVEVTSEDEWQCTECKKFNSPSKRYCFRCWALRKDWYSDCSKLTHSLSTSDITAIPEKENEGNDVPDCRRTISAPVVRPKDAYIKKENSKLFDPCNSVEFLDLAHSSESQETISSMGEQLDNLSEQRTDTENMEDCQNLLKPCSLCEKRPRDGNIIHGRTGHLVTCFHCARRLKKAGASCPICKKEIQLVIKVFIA
Target sequence (Q00987 whole entry, looked up): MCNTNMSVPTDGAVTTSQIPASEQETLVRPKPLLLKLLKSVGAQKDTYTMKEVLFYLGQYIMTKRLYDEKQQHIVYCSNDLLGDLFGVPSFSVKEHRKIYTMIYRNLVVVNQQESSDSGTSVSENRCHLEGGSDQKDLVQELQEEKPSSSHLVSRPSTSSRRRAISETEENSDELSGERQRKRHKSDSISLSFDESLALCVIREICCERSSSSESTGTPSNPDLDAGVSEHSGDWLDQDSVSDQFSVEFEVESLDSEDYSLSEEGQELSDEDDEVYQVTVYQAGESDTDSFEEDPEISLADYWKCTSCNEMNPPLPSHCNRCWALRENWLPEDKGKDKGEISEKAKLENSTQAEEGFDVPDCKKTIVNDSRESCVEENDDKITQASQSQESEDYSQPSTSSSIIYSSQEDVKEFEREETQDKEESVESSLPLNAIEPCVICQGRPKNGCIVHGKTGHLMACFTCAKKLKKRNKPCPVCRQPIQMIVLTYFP
HIF-2a conf: confirmation of HIF-2a inhibitors; shares compounds with HIF-2a inh; 786-0 RCC cells, HIF-2a luciferase reporter luminescence, overnight; inhibition, % at 18.8 µM; 1,800 tested, 56% active; AID 651580;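 active = mean inhibition across four replicates of at least 40 percent at the single tested concentration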
HIF-1a counter: inhibits HIF-1a reporter, a counter-screen for HIF-2a inhibitors | inhibition, % at 18.8 µM | MiaPaCa-2 HIF-1a luciferase reporter, desferoxamine, overnight | 1,800 tested, 72% active | shares compounds with HIF-2a inh;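 active = mean inhibition of the reporter signal across four replicates at the single tested dose of 50% or more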
Each line names hits and unclear results; the compound was inactive in the other large screens (follow-up assays come after a bar, where shown). Rows were chosen to be rich in hits. Some 4% of all compounds tested hit in one or more screens of this group.

Cc1ccc2c(c1)C(=O)C(=O)N2CCOc1ccccc1	none
COc1ccccc1CNC(=O)COC(=O)c1ncc(Cl)c(Cl)c1Cl	none
CC(C)COc1ccc(CNC(=S)Nc2ccccc2)cc1Cl	none
CN(C)c1ccc(/C=C/c2c([N+](=O)[O-])c(=O)n(C)c(=O)n2C)cc1	none
O=C1C=C(c2ccccc2)C(=O)N1Nc1ccccc1	HIF-2a inh 76.9, Peg3 promoter 95.8 | HIF-2a conf 55.8 | HIF-1a counter inactive
CC(=O)/C=C\c1cn(-c2ncc(C(F)(F)F)cc2Cl)c2ccccc12	HIF-2a inh 60.9 | HIF-2a conf inactive | HIF-1a counter inactive
COc1ccc([C@H]2N[C@]3(CCCN(Cc4ccc(Cl)cc4)C3=O)[C@H]3C(=O)N(Cc4ccccc4)C(=O)[C@@H]23)cc1	none
Cc1ccc(OCCCC(=O)NC2CCCCC2)cc1	none
O=[N+]([O-])c1cnc(Sc2ccncn2)s1	CF NFkB block 74.7, HIF-2a inh 94.8, Peg3 promoter 109.9 | Mdm2-MdmX confirm 101.7
O=S(=O)(C/C(=C/CO)S(=O)(=O)c1ccccc1)c1ccccc1	CF NFkB block 99.4, HIF-2a inh 86.7, Peg3 promoter 94.9, TWEAK-Fn14 inh 66.2 | Mdm2-MdmX confirm 102.0 | HIF-2a conf 97.8 | HIF-1a counter 104.5
Cc1ccc2nc(N(CCCN(C)C)C(=O)c3ccc(S(=O)(=O)N4CCc5ccccc5C4)cc3)sc2c1	HIF-2a inh 88, Peg3 promoter 101 | HIF-2a conf 43 | HIF-1a counter 99
Cc1ccc(-c2cc(C(=O)NCCCN3CCOCC3)no2)cc1	HIF-2a inh 84, TWEAK-Fn14 inh 75 | HIF-2a conf 82 | HIF-1a counter 71
NNC(=O)c1cccc(COc2ccc3c(c2)CCC3)c1	HIF-2a inh 68 | HIF-2a conf 53 | HIF-1a counter inactive
CC(=O)N(Cc1ccc(F)cc1)C1=C(NCCc2ccccc2)C(=O)c2ccccc2C1=O	CF NFkB block 86.4, HIF-2a inh 91.4, Peg3 promoter 103.1, TWEAK-Fn14 inh 81.7, TROY signal inh 66.4, KKLEB cytotox -54.8 | Mdm2-MdmX confirm 101.2
N#CCC(=O)N/N=C\c1cccc(OC/C=C/c2ccccc2)c1	HIF-2a inh 64, Peg3 promoter 52 | HIF-2a conf 71 | HIF-1a counter inactive
NC(=O)c1cc2ccncc2c2ccccc12	CF NFkB block 79, TROY signal inh 58 | Mdm2-MdmX confirm 98
CNC(=O)NC(=O)COC(=O)CCCSc1nc2ccccc2s1	HIF-2a inh 64.2, TWEAK-Fn14 inh 59.1 | HIF-2a conf 84.7 | HIF-1a counter 56.7
O=C(NC1CCN(Cc2ccccc2)CC1)c1ccc2c(c1)[nH]c(=O)n2Cc1ccc(F)cc1	HIF-2a inh 48.3 | HIF-2a conf inactive | HIF-1a counter inactive
Cc1ccccc1NC1=C(C(=O)c2ccccc2)N(C)S(=O)(=O)c2ccccc21	none
CC1(C)Cc2c(c(N3CCOCC3)nc3sc4c(NCCN)ncnc4c23)CO1	HIF-2a inh 45.2, Peg3 promoter 99.5 | HIF-2a conf inactive | HIF-1a counter inactive
COc1ccc(C(=O)N2CCN(Cc3ccccc3)CC2)cc1[N+](=O)[O-]	none
CNC(=O)C1CN(C(=O)c2cccc(S(=O)(=O)N3c4ccccc4CC3C)c2)c2ccccc2O1 (centres undefined)	none
COc1ccc(-n2nc3c(N4CCC(C(=O)NC5CCCCC5)CC4)nnc(C)c3c2C)cc1	HIF-2a inh 65.3, Peg3 promoter 71.2 | HIF-2a conf inactive | HIF-1a counter 60.1
Oc1cc(O)cc(-c2cc3ccc(O)cc3o2)c1	HIF-2a inh 40.5 | HIF-2a conf inactive | HIF-1a counter inactive
COc1ccc(C(=O)O/N=C(\N)c2ccc(OC)c(OC)c2)c(OC)c1	none
C[C@@H]1CCCCO[C@H](CN(C)C(=O)C2CCCCC2)[C@@H](C)CN([C@H](C)CO)C(=O)c2cc(N(C)C)ccc2O1	none
COc1ccc(-c2noc(CCCC(=O)O)n2)cc1	HIF-2a inh 84.0, TWEAK-Fn14 inh 78.2 | HIF-2a conf 94.5 | HIF-1a counter 79.5
Cc1c(OCC(=O)NC2CC(C)(C)NC(C)(C)C2)ccc2c3c(c(=O)oc12)CCC3	none
CCCCSCCCNC(=O)Nc1ccc(CC)cc1	none
NCCN1C(=O)S/C(=C\c2ccc3c(c2)OCO3)C1=O	HIF-2a inh 86, TWEAK-Fn14 inh 66, TROY signal inh 57 | HIF-2a conf 95 | HIF-1a counter 67
COC(=O)c1ccc(COc2ccccc2/C=C(\C#N)C(=O)Nc2c(C)cccc2C)cc1	HIF-2a inh 46, Peg3 promoter 62, TWEAK-Fn14 inh 61 | HIF-2a conf 45 | HIF-1a counter 82
CCOC(=O)N1CCN(S(=O)(=O)c2ccc(C(=O)Nc3sc4c(c3C(=O)OC)CCN(C)C4)cc2)CC1	HIF-2a inh 60.8, Peg3 promoter 110.4 | HIF-2a conf inactive | HIF-1a counter 90.4
NS(=O)(=O)c1cccc(NC(=O)CSc2nn(-c3ccccc3)c(=S)s2)c1	none
CCCNC(=O)c1ccccc1NC(=O)COc1cccc2c1OC(C)(C)C2	none
CCOC(=O)c1c2c(n(C)c1C)C(=O)C(=O)c1ccc(Br)cc1-2	CF NFkB block 97, Peg3 promoter 101, TWEAK-Fn14 inh 87, KKLEB cytotox -78 | Mdm2-MdmX confirm 97
CCn1c(=S)sc2c(=O)n(CC(=O)Nc3ccc(OC)c(Cl)c3)c(C)nc21	none
Nc1ccc(-c2cc3ccccc3c(=O)o2)cc1	HIF-2a inh 82.0 | HIF-2a conf 90.6 | HIF-1a counter 54.4
CCN(CC(=O)NCc1cccs1)C(=O)/C=C/c1cccc(Cl)c1Cl	none
C/C(=N\NC(=O)c1cccc(Br)c1)c1ccccn1	none | Mdm2-MdmX confirm 82.7
COc1cc(/C=C2/CC/C(=C/c3ccc(O)c(OC)c3)C2=O)ccc1O	none
COc1ccc(Nc2ncnc3scc(-c4ccc(OC)cc4)c23)cc1	HIF-2a inh 42 | HIF-2a conf inactive | HIF-1a counter 58
